Our source for the inhibition values is PubChem BioAssay AID624330 (Southern Research Specialized Biocontainment Screening …, 2012).

The structures appear in SMILES notation. Hit rate of the full screen: of about 340,000 compounds, about 2,100 (0.62%) were called active. A selection follows. Entries with a potency or affinity are not part of this list. Unmarked numbers belong to inactive results.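 How the source made its calls: active means first-screen hits whose inhibition reached a set limit at any dose in the follow-up dose series; inconclusive means inhibition above the set first-screen limit but never retested; inactive means the rest.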

The target in the assay is Rac GTPase-activating protein 1 (Homo sapiens) (UniProt Q9H0H5). Kind of assay: MgcRacGAP GTPase-activating activity inhibitors, confirmation, biochemical, ADP Hunter fluorescence, primary and confirmatory (AID 624330).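 Further: fluorescence reports GDP produced by GAP-driven GTP hydrolysis.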 The conditions noted are these: MgcRacGAP-stimulated Rac1 GTP hydrolysis, at 30 µM, stronger effect = higher value, GST-tagged Rac1 F28L mutant substrate.
Chain of Rac GTPase-activating protein 1 (Homo sapiens) (Q9H0H5 whole entry, looked up): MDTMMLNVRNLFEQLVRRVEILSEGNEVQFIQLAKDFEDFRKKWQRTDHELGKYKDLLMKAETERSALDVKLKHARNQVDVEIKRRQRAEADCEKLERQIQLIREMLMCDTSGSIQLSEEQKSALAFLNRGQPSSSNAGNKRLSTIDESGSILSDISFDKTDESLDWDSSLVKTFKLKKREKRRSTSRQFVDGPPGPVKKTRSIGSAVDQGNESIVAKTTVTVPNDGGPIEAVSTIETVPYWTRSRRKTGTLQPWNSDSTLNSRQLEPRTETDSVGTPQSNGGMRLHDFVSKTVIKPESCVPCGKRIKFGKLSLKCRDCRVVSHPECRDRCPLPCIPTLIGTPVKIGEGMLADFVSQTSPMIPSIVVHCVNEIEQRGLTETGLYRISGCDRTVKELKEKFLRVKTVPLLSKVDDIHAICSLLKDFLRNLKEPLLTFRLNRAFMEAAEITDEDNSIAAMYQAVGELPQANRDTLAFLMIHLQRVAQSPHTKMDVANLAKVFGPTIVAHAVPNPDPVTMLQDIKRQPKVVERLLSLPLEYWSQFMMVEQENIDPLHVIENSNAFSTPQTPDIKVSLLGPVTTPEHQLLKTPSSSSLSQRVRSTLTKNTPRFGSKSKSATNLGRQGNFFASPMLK
Broadly, the inhibition is the relative decrease from the control value, in per cent. Regarding `CCOC(=O)C(Cc1c(F)cccc1Cl)c1ccnc2nc(N)nn12` (stereo not given), the inhibition was 7.53%.

`CCC(CC)CN1C(Nc2ccccc2)=NC[C@@H]1CC(C)C`: the inhibition was 7.15%.

As to `Cn1c(SCC(=O)NNC(=O)c2ccc(Br)cc2)nnc1-c1cccnc1`, the inhibition was 6.67%. Regarding `CC1CN(CC(=O)NN=C(c2ccccc2)c2ccccc2)CC(C)O1` (stereo not given), the inhibition was 8.46%. Next, `Cc1cccc2sc(NC(=O)CSc3nc4ccccc4o3)nc12`: 7.18%; `CC(Sc1ncnc2ccccc12)C(=O)Nc1ccc2c(c1)OCO2` (stereo not given): 5.78%; `COc1ccc(OC(C)C(=O)N2CCN(c3ccccn3)CC2)cc1` (stereo not given): -1.84%. As for `CC1CCCN(C(=O)COC(=O)CNS(=O)(=O)c2ccc3ccccc3c2)C1` (stereo not given), the inhibition was 11.5%. As to `COc1cc(/C=C/C(=O)OCC(=O)NCCCc2ccccc2)cc(OC)c1OC`, the inhibition was 2.15%. With `COc1ccc(/C=C/C(=O)OCC(=O)NCCCc2ccccc2)cc1OC` the figure was 1.47%. With `O=C(NCCc1c[nH]c2ccccc12)C(=O)NCC(c1ccco1)N1CCN(c2ccc(F)cc2)CC1` (stereo not given) the figure was 5.54%.

Turning to `C[C@@H]1CN([C@@H](C)CO)C(=O)c2cc(-c3ccccc3F)cnc2O[C@H]1CN(C)Cc1cccc(F)c1`, the inhibition was 5.55%. Next, `COc1cccc2c(C)c(C(=O)O)[nH]c12`: 7.15%. Next, `COc1ccc(OC)c2c(C)cc(C)nc12`: 4.59%; `COc1ccc(N(CC(=O)Nc2ccc(OC)c(OC)c2)S(=O)(=O)c2ccccc2)cc1Cl`: 12.2%; `CCOC(=O)C1CCN(Cc2ccc(OC)c(OCc3ccccc3)c2)CC1`: 27.7%. For `COc1ccccc1C(=O)N1CCN(C2CCN(Cc3ccccc3)CC2)CC1`, the inhibition is 19.4%. Next, `CCOC(=O)C1CCN(Cc2ccc(OCc3ccccc3)c(OC)c2)CC1`: 15.7%; `COc1cc(C(=O)N2CCN(CCCc3ccccc3)CC2)cc(OC)c1OC`: 15.2%; `COc1ccc(C(=O)N2CCN(C(=O)Cc3ccccc3)CC2)cc1OC`: 3.19%. Next, `COc1cc(OC)cc(C(=O)N2CCN(C3CCN(Cc4ccccc4)CC3)CC2)c1`: 29%. In the case of `CCc1ccc(CN2CCN(C(=O)c3cccc(OC)c3OC)CC2)cc1`, the inhibition is 23.3%. With `COc1ccc(C(=O)N2CCN(C3CCC(c4ccccc4)CC3)CC2)cc1OC` (stereo not given) the figure was 23.6%; with `CCn1c(Cc2cccs2)nnc1SCC(=O)Nc1ccc(OC)c(OC)c1`, 7.07%; with `O=C(CCCn1c(=O)oc2ccccc21)N1CCc2ccccc2C1`, 8.41%.

On to `O=C(CSc1nccc(=O)[nH]1)Nc1cccc2ccccc12`, for which the inhibition was 8.22%. Next, `Cc1cc(C)cc(NS(=O)(=O)c2ccc3[nH]c(=O)ccc3c2)c1`: 6.34%; `CCCCN(C(=O)c1cccc(-c2ccc(OC(C)=O)cc2)c1)c1c(N)n(CCC)c(=O)[nH]c1=O`: 8.17%. With `CCc1c(C)c2ccc(O)c(CN(C)C)c2oc1=O` the figure was 3.54%. Turning to `CC(C)c1cc(C(F)(F)F)n2nc(C(=O)Nc3ccc(-n4cnnn4)cc3)cc2n1`, the inhibition was 0.65%.

Turning to `CCc1cc(C(=O)N2CCCC(CNC(=O)c3ccc(-c4ccccc4)cc3)C2)no1` (stereo not given), the inhibition is 1.46%. Next, `O=C(COC(=O)c1ccc(O)cc1O)Nc1cccc2ccccc12`: 4.44%; `CC12CCC(=O)C=C1C(F)CC1C2C(O)CC2(C)C1CCC2(O)C(=O)CO` (stereo not given): -2.17%. With `Oc1ccccc1C1Nc2cccc3cccc(c23)N1` the figure was 26.2%; with `COc1ccc(Br)cc1C1Nc2cccc3cccc(c23)N1`, 13.1%; with `COc1ccc(C2Nc3cccc4cccc(c34)N2)cc1`, 16%. With `COc1cc(C2Nc3cccc4cccc(c34)N2)cc(OC)c1O` the figure was 12.2%; with `O=C(Oc1cccc2cccnc12)c1ccco1`, 12.4%; with `COCC(=O)N(Cc1cc2cc(C)ccc2[nH]c1=O)c1ccc(C)c(C)c1`, 16.2%. As for `O=[N+]([O-])c1ccc(Cl)c(S(=O)(=O)/N=C(/c2ccccc2)N2CCOCC2)c1`, the inhibition is 2.34%.

With `Cc1ccccc1C(=O)N1CCC(C(=O)NCc2ccc(Cl)cc2)CC1`, the inhibition was 8.11%. With `CC(OC(=O)CC1CCCCC1)C(=O)Nc1ccc(S(N)(=O)=O)cc1` (stereo not given) the figure was 1.14%; with `Cc1cc(C)c(C)c(S(=O)(=O)Nc2ccc(C(N)=O)cc2)c1C`, 13.9%. Next, `Cc1cc(C)c(S(=O)(=O)Nc2ccccc2)c(C)c1`: -2.09%; `CC(=O)c1ccc(NS(=O)(=O)c2c(C)cc(C)cc2C)cc1`: 2%. With `Cc1cc(C)c(C)c(S(=O)(=O)Nc2ccc(OCC(=O)O)cc2)c1C` the figure was -3.75%; with `O=C(NC1CC1)c1ccc(CN(c2ccccc2)S(=O)(=O)c2ccccc2)cc1`, 5.44%; with `O=C(Nc1cccc(-c2ccc(N3CCOCC3)nn2)c1)c1ccc(Cl)cc1`, 3.67%. On to `CCc1c(C)nc(SCC(=O)N2CCN(c3ccccc3)CC2)[nH]c1=O`, for which the inhibition is 13%. With `Cc1ccc(N=Cc2cc(Cc3ccccc3Cl)cc([N+](=O)[O-])c2O)c(O)c1` the figure was 20.2%. Regarding `O=[N+]([O-])c1cc(Cc2ccccc2)cc(C=Nc2ccc(N3CCOCC3)cc2)c1O`, the inhibition was 27.8%. With `O=C(COC(=O)c1cnccn1)NCCc1ccc(Cl)cc1` the figure was 8.82%; with `CCOc1ccc(C(=O)NNC(=O)C2CC(=O)N(c3ccc(C)cc3)C2)cc1` (stereo not given), 5.17%; with `Oc1ccccc1/C=N/Nc1nccnc1Cl`, 5.4%. Turning to `Clc1cnc(N/N=C/c2ccncc2)c(Cl)c1`, the inhibition was 3.41%. Next, `Oc1ccc(/C=N/Nc2ccnc3cc(Cl)ccc23)c(O)c1`: 17.9%; `Fc1ccc(/C=N/Nc2nccnc2Cl)cc1`: 15.7%; `Clc1nccnc1N/N=C/c1ccc(Br)cc1`: 13.4%. With `O=C(O)c1ccc(/C=N/Nc2ncc(Cl)cc2Cl)cc1` the figure was 2.45%. Next, `CCC(NC(=O)c1ccccc1NC(=O)C(C)(C)C)C(=O)N1CCCC1` (stereo not given): 7.5%. As for `CCN(C(=O)CSc1nc2cc(S(=O)(=O)N(CC)CC)ccc2n1CC)C1CCS(=O)(=O)C1` (stereo not given), the inhibition is 0.8%. For `COCCN(C(=O)c1cccc(-n2cnnn2)c1)c1c(N)n(CC(C)C)c(=O)[nH]c1=O`, the inhibition is 5.99%. In the case of `CCc1cc(C(=O)N2CCN(S(=O)(=O)c3ccc(Cl)cc3)CC2)sc1C`, the inhibition was 1.55%. With `O=C(c1cc(S(=O)(=O)N2CCCCC2)ccc1N1CCOCC1)N1CCN(Cc2ccccc2)CC1` the figure was 7.61%. Next, `NC(=S)NNC(=O)[C@@H]1CCCC[C@@H]1C(=O)O`: 11.2%; `C=CCOc1cccc(/C=N/NC(=O)CN2CCCCC2)c1`: 8.26%. Next, `O=C(C[C@H]1C/C=C\C[C@@H](Cc2ccc(F)cc2)C(=O)OC[C@H]2CCCN2C1=O)N[C@@H](CO)Cc1ccccc1`: 4.35%. On to `CC(NC(=O)c1cccc(C(F)(F)F)c1)C1CCCO1` (stereo not given), for which the inhibition was 6.29%. Consider `O=c1cc(-c2ccc(O)cc2)oc2c([C@@H]3O[C@H](CO)[C@@H](O)[C@H](O)[C@H]3O)c(O)c([C@@H]3O[C@H](CO)[C@@H](O)[C@H](O)[C@H]3O)c(O)c12`, for which the inhibition was 5.95%. Next, `O=c1cc(-c2ccc(O)cc2)oc2cc(O)c(C3OC(CO)C(O)C(O)C3O)c(O)c12` (stereo not given): 12.2%; `CC1OC(OCC2OC(Oc3c(-c4ccc(O)cc4)oc4cc(O)cc(O)c4c3=O)C(O)C(O)C2O)C(O)C(O)C1O` (stereo not given): 7.46%.

Take `O=c1cc(-c2ccc(O)cc2)oc2cc(O)c([C@@H]3O[C@H](CO)[C@@H](O)[C@H](O)[C@H]3O)c(O)c12`: the inhibition is 4.21%. With `COc1ccc(-c2cc(=O)c3c(O)cc(OC4OC(COC5OC(C)C(O)C(O)C5O)C(O)C(O)C4O)cc3o2)cc1O` (stereo not given), the inhibition is 4.67%. Next, `O=c1c2cc(O)c(O)cc2oc2cc(O)c(C3OC(CO)C(O)C(O)C3O)c(O)c12` (stereo not given): 23.9%; `CCn1ncc([N+](=O)[O-])c1C(=O)Nc1c(C)nn(Cc2ccc(F)cc2)c1C`: -5.73%.

Consider `CN(C)S(=O)(=O)N1CCN(Cc2ccccc2)CC1`, for which the inhibition was -9.47%.

As to `COc1cccc(C(=O)NC2(C(F)(F)F)N=C3SCCN3C2=O)c1` (stereo not given), the inhibition is 8.58%.

Turning to `COc1ccc(C(=O)N/N=C(/C)c2cccc(NC(=O)c3ccccc3F)c2)cc1`, the inhibition was 6.03%.

For the molecule `Cc1nc2ccccc2c(=O)n1NC(=O)Cc1ccc(Br)cc1`, the inhibition was 1.21%. Next, `C=CCc1c(C)nc(-c2ccccc2)nc1N/N=C/c1ccccc1`: 9.45%; `C=CCc1c(C)nc(-c2ccccc2)nc1Nc1ccccc1O`: -2.42%; `COc1ccc(NC(=O)CN2C(=O)C(C)Oc3ccccc32)c(OC)c1` (stereo not given): 9.91%.

Turning to `CC(C)(C)C(=O)NCc1ccc(C(=O)CSc2nnc3n2CCCCC3)s1`, the inhibition was 9.14%. With `CCOc1ccc(C(CC(=O)O)NC(=O)c2ccco2)cc1OC` (stereo not given) the figure was 5.75%.

For `Cc1cc(N/N=C/c2ccc(O)cc2O)c2ccccc2n1`, the inhibition was -8.64%. Next, `Cc1cc(N/N=C/c2ccc(O)cc2O)nc(-c2ccccc2O)n1`: 9.61%.

As for `Oc1cccc(C=NNc2ccccn2)c1`, the inhibition was 2.05%. Next, `Oc1ccc(/C=N/Nc2cccc3cccnc23)c(O)c1`: 0.03%; `Oc1ccc(/C=N/Nc2ccc3ccccc3c2)c(O)c1`: 9.51%; `COc1cccc(/C=N/Nc2cc(Cl)nc(C)n2)c1O`: -19.7%.
